UBC13 polyUb – UBC13 polyubiquitin chain formation inhibitors, primary screen, biochemical, TR-FRET, uHTS; Ubiquitin-conjugating enzyme E2 N (Homo sapiens), P61088; inhibition, % at 20 µM; actives 0.47% (n = 330,000); in the data active = inhibition above about 45%, passing the limit was not always enough
MEKK3 PB1 HTS – modulators of MEKK3-MEK5 PB1 binding, primary screen, biochemical, wildtype MEKK3, multiplex bead flow cytometry, Alexa488-MEK5. Mitogen-activated protein kinase kinase kinase 3 (Homo sapiens), Q99759. bead-based flow cytometry, Alexa488-MEK5 binding to MEKK3; actives lie on both sides; 0 = blocked by unlabeled MEK5, 100 = vehicle. binding response (% of control), % at 10 µM. actives 1.4% (n = 290,000);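 active = binding response more than 3 SD above or below the average of its plate-row segment, actives on both sides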;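 note: Alexa488 bead fluorescence after subtracting the streptavidin-only scavenger bead signal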
Target sequence (Q99759 whole entry, looked up): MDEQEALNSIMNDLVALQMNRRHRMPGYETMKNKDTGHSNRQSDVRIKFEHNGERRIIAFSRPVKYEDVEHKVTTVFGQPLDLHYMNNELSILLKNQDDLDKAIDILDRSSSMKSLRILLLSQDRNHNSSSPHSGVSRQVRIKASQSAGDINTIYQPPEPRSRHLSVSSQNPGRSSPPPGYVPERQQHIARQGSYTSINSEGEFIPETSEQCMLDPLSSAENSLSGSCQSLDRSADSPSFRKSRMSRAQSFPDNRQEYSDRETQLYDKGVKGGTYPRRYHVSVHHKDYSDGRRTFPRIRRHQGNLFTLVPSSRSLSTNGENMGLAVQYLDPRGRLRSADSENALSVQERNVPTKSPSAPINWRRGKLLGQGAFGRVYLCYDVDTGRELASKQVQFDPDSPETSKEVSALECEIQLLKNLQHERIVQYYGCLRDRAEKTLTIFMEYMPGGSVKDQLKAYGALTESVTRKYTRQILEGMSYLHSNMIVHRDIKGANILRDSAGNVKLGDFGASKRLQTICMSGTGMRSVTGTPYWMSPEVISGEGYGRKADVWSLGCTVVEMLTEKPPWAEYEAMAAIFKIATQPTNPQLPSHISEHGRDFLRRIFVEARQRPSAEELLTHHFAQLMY
PREPL inhibitor – PREPL enzyme inhibitors, primary screen, biochemical, fluorescence polarization; inhibition, % at 5.96 µM; actives 0.68% (n = 320,000); AID 2751, 2010; recombinant PREPL, fluorescence polarization activity-based probe
MEKK2wt PB1 HTS – modulators of MEK5 binding to wildtype MEKK2, primary screen, biochemical, multiplex bead flow cytometry, Alexa488-MEK5; binding response (% of control), % at 10 µM; Mitogen-activated protein kinase kinase kinase 2 (Homo sapiens), Q9Y2U5; Alexa488-MEK5 binding to MEKK2 WT; actives lie on both sides; actives 1.1% (n = 290,000); in the data active = binding response below about 67% or above about 130%
MEKK2mut PB1 HTS – MEK5 binding signal on mutant MEKK2 PB1, primary screen, biochemical, multiplex bead flow cytometry, Alexa488-MEK5; percent response, % at 10 µM; actives 0.35% (n = 290,000); AID 1530, 2009; Alexa488-MEK5 binding to MEKK2 mutant; in the data active = percent response above about 24%, passing the limit was not always enough
ATG4B inhibitor – ATG4B protease inhibitors, primary screen, biochemical, fluorescence, uHTS; Cysteine protease ATG4B (Homo sapiens), Q9Y4P1; ATG4B cleavage of LC3-PLA2, NBD-HPC fluorescence, 1 h; inhibition, % at 8.33 µM; actives 0.51% (n = 340,000); in the data active = inhibition above about 40%
PREPL inh cf – human PREPL enzyme inhibitors, confirmation, biochemical, fluorescence polarization; shares compounds with PREPL inhibitor; actives 67% (n = 2,000); AID 2803, 2010; inhibition, % at 5.96 µM; recombinant PREPL, fluorescence polarization activity probe
Each line names hits and unclear results; the compound was inactive in the other large screens (follow-up assays come after a bar, where shown). Most compounds without a hit are left out; they make up all but 3.1% or so of the library. Cut-off read from the data, not from the text of the source, unless noted: active = inhibition above about 43%; inactive = the rest.

O=C(O)c1ccccc1C(=O)Nc1ccc(Oc2cccc3ccccc23)cc1	none (no result: UBC13 polyUb, PREPL inhibitor)
COc1cccc(-c2nnc3sc(-c4ccccc4)nn23)c1	none
Cc1ccc(C)c(C(=O)OCC(=O)Nc2cccc(S(=O)(=O)NC3=NCCCCC3)c2)c1	PREPL inhibitor 46.4 | PREPL inh cf inactive
CC(C)C[C@@H](NC(=O)C1CCC(CNC(=O)[C@@H]2CCCN2C(=O)OC(C)(C)C)CC1)C(=O)O (stereo not given in full)	none (no result: PREPL inhibitor)
Cc1cc(NC(=O)CSc2nnc(CNC(=O)c3c(F)cccc3F)o2)no1	none
COc1ccccc1CNC(=O)CN1CCN(c2ccc(C(C)=O)cc2)CC1	none
C=CC[n+]1c(-c2ccc(Cl)cc2Cl)csc1Nc1ccc(NC(C)=O)cc1	PREPL inhibitor 58.9 | PREPL inh cf 63.0
CCCC(=O)N1CCN(c2ccc(NC(=O)c3cc4ccccc4o3)cc2Cl)CC1	PREPL inhibitor 45.0 | PREPL inh cf inactive
Cc1ccc(N=C(N)N=C(N)N)cc1	none
COc1cc(/C=C2/C(=N)N3OC(C)=CC3=NC2=O)ccc1OC(=O)c1ccco1	PREPL inhibitor 46 | PREPL inh cf 60
O=C(/C=C/c1ccc(S(=O)(=O)N2CCOCC2)cc1)OCC(=O)c1ccc([N+](=O)[O-])cc1	none
NCCCn1c(C(=O)c2cc(Cl)c(N)c(Cl)c2)c2ccc([N+](=O)[O-])cc2[n+]1[O-]	PREPL inhibitor 61.2 (no result: MEKK3 PB1 HTS, MEKK2wt PB1 HTS, MEKK2mut PB1 HTS) | PREPL inh cf 69.5
c1ccc(CSc2nnc3ccc(-c4ccco4)nn23)nc1	none
Cc1c(CCOC(=O)c2cccc([N+](=O)[O-])c2)sc[n+]1CC(=O)c1ccccc1	PREPL inhibitor 50.7 | PREPL inh cf inactive
O=C(NC(=S)Nc1ncc(Br)cc1Br)c1ccccc1	none
Nc1ccc2ncccc2c1N	PREPL inhibitor 47 (no result: UBC13 polyUb, MEKK3 PB1 HTS, MEKK2wt PB1 HTS, MEKK2mut PB1 HTS) | PREPL inh cf 46
CN(C)S(=O)(=O)c1cccc(-c2csc(=Nc3ccccc3)n2CCCN2CCOCC2)c1	PREPL inhibitor 56.3 | PREPL inh cf 55.2
COc1ccc(S(=O)(=O)N2CCCCCC2)cc1C(=O)Nc1cc(C)ccn1	none (no result: MEKK3 PB1 HTS, MEKK2wt PB1 HTS, MEKK2mut PB1 HTS)
N#Cc1c(-c2ccc(Cl)cc2)n(O)c2ccccc12	none (no result: UBC13 polyUb, MEKK3 PB1 HTS, PREPL inhibitor, MEKK2wt PB1 HTS, MEKK2mut PB1 HTS)
Cc1ccccc1-c1ccc(Nc2ccc(N3CCOCC3)cc2)nn1	PREPL inhibitor 58.9 | PREPL inh cf 52.7
CC(C)CC(c1nnnn1Cc1cccs1)N1CCN(c2nc3ccccc3s2)CC1 (stereo not given)	PREPL inhibitor 44.3 | PREPL inh cf inactive
Cc1ccc(C(c2nnnn2Cc2cccs2)N2CCN(C(=O)c3ccco3)CC2)cc1 (stereo not given)	none
COC(=O)c1sccc1-c1ccc(/C=N/OC(=O)c2ccccc2)o1	PREPL inhibitor 43.4 | PREPL inh cf inactive
CC(C)(C)NC(=S)Nc1ccc(Nc2ccccc2)cc1	PREPL inhibitor 59.1 | PREPL inh cf inactive
COC(=O)c1c(Cl)c2n3ccccc3c(C)c(-c3ccccc3)c-2c1C(=O)OC	PREPL inhibitor 49.2 | PREPL inh cf inactive
Nc1nc2ccccc2n1CCOc1ccc(F)cc1	none
CCOc1ccccc1CN1CCN(CC2=Cc3cc(OC)ccc3OC2)CC1CCO (stereo not given)	none
O=c1oc2c3c4c(cc2c(C(F)(F)F)c1CCN1CCOCC1)CCCN4CCC3	PREPL inhibitor 54.8 | PREPL inh cf 60.6
c1ccc2c(c1)CCN(c1nc3cc4c(cc3s1)OCCO4)C2	PREPL inhibitor 48 | PREPL inh cf inactive
COc1ccc(-c2cn(Cc3ccc(C(N)=O)cc3)c(CCN)n2)cc1	PREPL inhibitor 46 (no result: MEKK3 PB1 HTS, MEKK2wt PB1 HTS, MEKK2mut PB1 HTS) | PREPL inh cf inactive
COc1ccc(/C=C(/C#N)C(=O)Nc2ccccc2C)cc1C(=O)O	none
Cc1[nH]c2ccccc2c1C(c1ccncc1)N1CCN(c2ccccn2)CC1 (stereo not given)	PREPL inhibitor active | PREPL inh cf inactive
O=C(NNC(=O)c1ccccc1Cl)c1ccc(-n2cncn2)c([N+](=O)[O-])c1	none (no result: MEKK3 PB1 HTS, MEKK2wt PB1 HTS, MEKK2mut PB1 HTS)
CN1Cc2c(N3CCOCC3)nc3sc(C(=O)c4ccccc4)c(N)c3c2CC1(C)C	PREPL inhibitor 60.7 | PREPL inh cf 63.9
CC#CCN(Cc1ccco1)C(=O)c1ccc(OC2CCN(Cc3ccccn3)CC2)cc1	PREPL inhibitor 48.8 | PREPL inh cf inactive
COC(=O)C(Cc1ccccc1)NC(=O)CCc1c[nH]c2ccccc12 (stereo not given)	none
O=C(NC1CCSc2ccccc21)c1cccc(Br)c1 (stereo not given)	none
O=C(OCC(=O)C12CC3CC(CC(C3)C1)C2)c1ccc(O)cc1O	none (no result: MEKK3 PB1 HTS, MEKK2wt PB1 HTS, MEKK2mut PB1 HTS)
O=C(CCN1C(=O)S/C(=C\C=C\c2ccccc2)C1=O)Nc1ccc(O)cc1	PREPL inhibitor 43 | PREPL inh cf inactive
COc1ccc(OC)c(C(=O)CN2C(=O)C(=O)N(C3CCCC3)C2=O)c1	none (no result: MEKK3 PB1 HTS, MEKK2wt PB1 HTS, MEKK2mut PB1 HTS)
COc1ccc(-c2cn(Cc3ccc4c(c3)C(=O)c3ccccc3C4=O)nn2)cc1	PREPL inhibitor 48 | PREPL inh cf inactive
O=C(Nc1ccc2c(c1)CCC2)C1CCN(c2c3c(nc4ncnn24)CCC3)CC1	PREPL inhibitor 45.6 | PREPL inh cf inactive
C(=N\Nc1nc2ccccc2[nH]1)/c1cccc2cccnc12	PREPL inhibitor 62.8 | PREPL inh cf 52.6
Cc1c(CCOC(=O)c2ccc([N+](=O)[O-])cc2)sc[n+]1CC(=O)c1ccccc1	PREPL inhibitor 62.8 | PREPL inh cf inactive
CCCNC(=O)COc1ccc(-c2nn(C)c(=O)c3ccccc23)cc1	none
Cc1ccc(OCC(O)Cn2c(=N)n(CCN3CCOCC3)c3ccccc32)cc1 (stereo not given)	PREPL inhibitor 45.0 | PREPL inh cf inactive
COc1ccc(/C(C)=N\O)cc1OC	none
O=S(=O)(c1ccc(F)cc1)N1CCN(Cc2nnc(-c3ccccc3)o2)CC1	none (no result: MEKK3 PB1 HTS, MEKK2wt PB1 HTS, MEKK2mut PB1 HTS)
CCN(C(=O)CSc1nc2scc(-c3ccccc3)c2c(=O)n1N)C1CCS(=O)(=O)C1 (stereo not given)	none (no result: UBC13 polyUb, MEKK3 PB1 HTS, PREPL inhibitor, MEKK2wt PB1 HTS, MEKK2mut PB1 HTS)

Compound activity: PubChem BioAssay, several laboratories
